Drawing on PubChem BioAssay (NCATS), this text covers Potency for five molecules.

Inconclusive results are not listed. Calls of active or inactive are those of the source. The call rests on the fitted dose curve; in most records, active means well fitted curve in the direction sought with a large enough effect; inconclusive means small, poorly fitted or top-dose-only effect, or another doubt; inactive means no such curve, though single readings can be large; an effect the other way counts as inactive or inconclusive.

A short description of test [1]: S16 Schwann cell viability assay (CellTiter-Glo assay) (AID 624031).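 Further: native untransfected S16 rat Schwann cells; cellular ATP luminescence as a viability measure; nearly all actives have a fitted effect of over 70% in size.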 A digest of the protocol: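 Cells were seeded at 500-750 per well in phenol red-free DMEM with 10% FBS and left overnight. Compounds or DMSO were pinned in, incubation ran 24 h at 37 °C/5% CO2, then CellTiter-Glo reagent was added and luminescence measured.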
The subject of test [2] is 3D7. The test is described as follows: qHTS profiling for inhibitors of Plasmodium falciparum proliferation (AID 504749). Further: nearly all actives have a fitted effect of over 60% in size. Further: potency means the concentration at half of the fitted maximal effect. To be noted: P. falciparum in erythrocytes, SYBR Green DNA, 72 h; series mostly up to 28.7 µM. A digest of the protocol:
(§1)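 SYBR Green fluorescence of parasite DNA, read after lysis and overnight dark incubation, measured growth over 72 h in erythrocyte culture at 0.3% parasitemia and 2.5% hematocrit. Data normalised to DMSO and 0.29 uM artemisinin, with plate-drift correction.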
In general terms: Quantitative high-throughput screening tests each substance at several concentrations.

The subject of test [3] is 7G8. The test is described as above. To be noted: P. falciparum in erythrocytes, SYBR Green DNA, 72 h; series mostly up to 28.7 µM. A digest of the protocol:
as §1

Test [4] deals with ATS95. The description is as above. Particulars: P. falciparum in erythrocytes, SYBR Green DNA, 72 h; series mostly up to 28.7 µM. The method in brief:
as §1

In test [5] the test system is CP191. The description is as above. To be noted: P. falciparum in erythrocytes, SYBR Green DNA, 72 h; series mostly up to 28.7 µM. A digest of the protocol: as §1
For test [6], the system named is CP215. Described as above. Particulars: P. falciparum in erythrocytes, SYBR Green DNA, 72 h; series mostly up to 28.7 µM. A digest of the protocol:
as §1

The test system of test [7] is CP247. The description is as above. To be noted: P. falciparum in erythrocytes, SYBR Green DNA, 72 h; series mostly up to 28.7 µM. A digest of the protocol:
as §1

In test [8] the test system is CP260. Described as above. To be noted: P. falciparum in erythrocytes, SYBR Green DNA, 72 h; series mostly up to 28.7 µM. A digest of the protocol:
as §1

The subject of test [9] is CP266. Described as above. Particulars: P. falciparum in erythrocytes, SYBR Green DNA, 72 h; series mostly up to 28.7 µM. A digest of the protocol:
as §1

Test [10] concerns CP291. The test is described as above. Particulars: P. falciparum in erythrocytes, SYBR Green DNA, 72 h; series mostly up to 28.7 µM. The method in brief:
as §1

Test [11] has as its system CP335. The description is as above. To be noted: P. falciparum in erythrocytes, SYBR Green DNA, 72 h; series mostly up to 28.7 µM. The method in brief:
as §1

Test [12] concerns DIV17. Described as above. To be noted: P. falciparum in erythrocytes, SYBR Green DNA, 72 h; series mostly up to 28.7 µM. A digest of the protocol:
as §1

Test [13] has as its system DIV30. The test is described as above. Particulars: P. falciparum in erythrocytes, SYBR Green DNA, 72 h; series mostly up to 28.7 µM. A digest of the protocol:
as §1

Test [14] deals with P93_24. The description is as above. Particulars: P. falciparum in erythrocytes, SYBR Green DNA, 72 h; series mostly up to 28.7 µM. A digest of the protocol:
as §1

Test [15] deals with P94_40. The test is described as above. Particulars: P. falciparum in erythrocytes, SYBR Green DNA, 72 h; series mostly up to 28.7 µM. A digest of the protocol: as §1
The test system of test [16] is PAD. Described as above. To be noted: P. falciparum in erythrocytes, SYBR Green DNA, 72 h; series mostly up to 28.7 µM. The method in brief:
as §1

Test [17] concerns SC27B. The description is as above. To be noted: P. falciparum in erythrocytes, SYBR Green DNA, 72 h; series mostly up to 28.7 µM. A digest of the protocol:
as §1

In test [18] the test system is TAB113. The test is described as above. To be noted: P. falciparum in erythrocytes, SYBR Green DNA, 72 h; series mostly up to 28.7 µM. A digest of the protocol:
as §1

The subject of test [19] is TAB165. The test is described as above. Particulars: P. falciparum in erythrocytes, SYBR Green DNA, 72 h; series mostly up to 28.7 µM. A digest of the protocol:
as §1

For test [20], the system named is PC26. The test is described as above. Particulars: P. falciparum in erythrocytes, SYBR Green DNA, 72 h; series mostly up to 28.7 µM. A digest of the protocol: as §1

`CC1OC(OC2CCC3(C)C(CCC4C3CC(O)C3(C)C(C5=CC(=O)OC5)CCC43O)C2)CC(O)C1OC1CC(O)C(OC2CC(O)C(OC3OC(CO)C(O)C(O)C3O)C(C)O2)C(C)O1` (stereo not drawn): the Potency result in [1], in test [2], in [3], in test [4], in test [5] and in test [6] was “inactive” each time. Further, the Potency entry in test [7], in [8], in [9], in test [10], in test [11] and in [12] was “inactive” in each case. In addition, the Potency entry in test [13], in [14], in [15], in test [16], in [17] and in [18] was “inactive” throughout. Moreover, the Potency entry in test [19] was “inactive”.

On to `CCCCCCCCCCCCCCCC(=O)OC[C@H](O)[C@H]1OC[C@@H](O)[C@@H]1O`, for which the Potency result in [1], in [2], in test [3], in test [4], in test [5] and in test [6] was “inactive” each time. Also, the Potency result in [7], in test [8], in test [9], in test [10], in [11] and in [12] was “inactive” in each case. Further, the Potency entry in [13], in test [14], in test [15], in [16], in test [20] and in test [17] was “inactive” in each case. Moreover, the Potency result in [18] and in test [19] was “inactive” throughout.

Regarding `CO/N=C(/C(=O)N[C@@H]1C(=O)N2C(C(=O)O)=C(CSC(=O)c3ccco3)CSC12)c1csc(N)n1` (stereo partly drawn), the Potency entry in test [1], in test [2], in test [3], in [4], in test [5] and in test [6] was “inactive” throughout. For the same molecule, the Potency result in [7], in test [8], in test [9], in test [10], in test [11] and in test [12] was “inactive” each time. Also, the Potency entry in test [13], in [14], in test [15], in test [16], in [20] and in test [17] was “inactive” in each case. Further, the Potency entry in test [18] and in [19] was “inactive” throughout.

For the molecule `C[n+]1c2cc(N)ccc2cc2ccc(N)cc21`, the Potency result in test [1] is “inactive”. Further, the Potency is 398 nM (active) in [2]; 63.1 nM (active) in [3]; 1120 nM (active) in test [4]; 282 nM (active) in [5]; 1070 nM (active) in test [6]; 1120 nM (active) in [7]. Besides, the Potency was 316 nM (active) in test [8]; 1350 nM (active) in [9]; 1200 nM (active) in test [10]; 849 nM (active) in [11]; 269 nM (active) in [12]; 1690 nM (active) in [13]. Further, the Potency in test [14] is 562 nM (active); in test [15], 631 nM (active); in test [16] it was 1000 nM (active); in test [20], 1350 nM (active); in [17] it was 1580 nM (active); in test [18] it was 891 nM (active). Besides, the Potency in test [19] is 398 nM (active).

In the case of `CC1(Cn2ccnn2)[C@H](C(=O)O)N2C(=O)C[C@H]2S1(=O)=O` (stereo partly drawn), the Potency result in test [1], in [2], in test [3], in [4], in test [5] and in [6] was “inactive” in each case. In addition, the Potency result in [7], in [8], in [9], in [10], in test [11] and in test [12] was “inactive” throughout. In addition, the Potency result in [14], in test [15], in test [16], in test [20], in test [17] and in test [18] was “inactive” in each case. For the same molecule, the Potency entry in [19] was “inactive”.
